# Data as given in PubChem BioAssay (EPA / NIEHS).
# Inconclusive results are not listed. The source made the active and inactive calls. The calls were made as follows: active = hit-call score of the fitted dose curve at least 0.9, where 1 is the maximum; inconclusive = response in the unintended direction; inactive = score below 0.9.
# Target: human Caspase 2 (CASP2), CASP2 (gene 835) (UniProt P42575)
# Assay: NVS_ENZ_hCASP2: NovaScreen (NVS) Enzymatic Assay for human Caspase 2 (CASP2) (AID 2283135)
# Method: NVS_ENZ_hCASP2 is a biochemical, single-readout assay that uses extracted gene-proteins from E. coli in a cell-free assay. Measurements were taken 1 hour after chemical dosing in a 96-well plate.NVS_ENZ_hCASP2 is one of one assay component(s) measured or calculated from the NVS_ENZ_hCASP2 assay. It is designed to make measurements of enzyme activity, a form of enzyme reporter, as detected with fluorescence intensity signals by Fluorescence technology.Data from the assay component NVS_ENZ_hCASP2 was analyzed into 1 assay endpoint. This assay endpoint, NVS_ENZ_hCASP2, was analyzed in the positive analysis fitting direction relative to DMSO as the negative control and baseline of activity. Using a type of enzyme reporter, loss-of-signal activity can be used to understand changes in the enzymatic activity as they relate to the gene CASP2. Furthermore, this assay endpoint can be referred to as a primary readout, because this assay has produced multiple assay endpoints where this one serves a enzymatic activity function. To generalize the intended target to other relatable targets, this assay endpoint is annotated to the protease intended target family, where the subfamily is cysteine protease.
# Binding assays used specific radioligands (tritiated, iodinated) with non-radioactive competitive displacement ligands in agonist or antagonist protocols (as indicated) and various reference compounds and inhibitors to titrate specific binding to receptors and transporters. Most enzyme assays (CYPs, kinases, phosphatases, proteases, HDACs) used recombinant protein and specific substrates (fluorescence mostly, some colorimetric and radioactive) and inhibitors, followed by a biochemical separation of substrate and product. All assays for the biochemical HTS were initially run in duplicate at a single concentration (10 uM for CYP450 assays and 25 uM for all others). Assay-chemical combinations meeting a pre-defined threshold (e.g., 30% inhibition and other criteria defined below) were then run in singleton concentration-response format with maximum concentration of 20 uM for CYPs and 50 uM for all others. Each assay was run with positive and negative controls, and concurrent controls on every plate. The follow-up (secondary) screen tested active chemical-pairs in concentration series, as well as a few additional assays not tested in the primary screen, some selected negative inactives, and several cases re-run in the concentration series for confirmatory purposes.
# Chain of human Caspase 2 (CASP2), CASP2 (gene 835) (P42575 whole entry, looked up): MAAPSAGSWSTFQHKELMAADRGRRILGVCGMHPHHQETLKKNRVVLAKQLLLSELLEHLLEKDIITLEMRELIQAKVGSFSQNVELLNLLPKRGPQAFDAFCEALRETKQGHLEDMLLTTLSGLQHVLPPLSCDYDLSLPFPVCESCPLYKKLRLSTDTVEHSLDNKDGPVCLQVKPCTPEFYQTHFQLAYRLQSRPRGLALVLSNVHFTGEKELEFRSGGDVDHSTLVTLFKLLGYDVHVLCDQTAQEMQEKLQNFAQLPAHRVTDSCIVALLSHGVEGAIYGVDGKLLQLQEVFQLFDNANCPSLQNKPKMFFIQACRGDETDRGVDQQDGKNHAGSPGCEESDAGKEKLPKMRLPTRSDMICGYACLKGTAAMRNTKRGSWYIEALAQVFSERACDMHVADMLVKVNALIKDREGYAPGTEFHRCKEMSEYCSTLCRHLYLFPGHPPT
Structure (SMILES),outcome,AC50
CC[C@@H]1C[C@H](N(Cc2cc(C(F)(F)F)cc(C(F)(F)F)c2)C(C)=O)c2cc(C(F)(F)F)ccc2N1C(=O)OC(C)C,inactive,
Cc1c(-c2cccnc2)c2ccccc2n1CCCCC(=O)O,inactive,
CNCc1cc(F)ccc1Oc1ccc(Cl)c(Cl)c1,inactive,
O=C(O)Cn1c(=O)n(Cc2ccc(Br)cc2F)c(=O)c2ccc(Cl)cc21,inactive,
O=C(O)c1[nH]n(-c2ccc(S(=O)(=O)O)cc2)c(=O)c1N=Nc1ccc(S(=O)(=O)O)cc1,inactive,
O=C(NO)C1(NS(=O)(=O)c2ccc(Oc3ccc(F)cc3)cc2)CCOCC1,inactive,
O=C(O)CCN(C1(C(=O)NO)CCCC1)S(=O)(=O)c1ccc(Oc2ccc(F)cc2)cc1,inactive,
Cc1nc(C)nc(N2C[C@@H](C)N(c3ccnc([C@@H](C)O)n3)[C@@H](C)C2)n1,inactive,
CN(C)CCCN(C)CCCN(C)C,inactive,
Cc1cccc2ccccc12,inactive,
CN(C)c1ccc(C(=C2C=CC(=[N+](C)C)C=C2)c2ccc(N(C)C)cc2)cc1,,18.2 µM (active)
CCCCCCOC(=O)CC(CC(=O)OCCCCCC)(OC(=O)CCC)C(=O)OCCCCCC,inactive,
CO[C@H]1/C=C/O[C@@]2(C)Oc3c(C)c(O)c4c(O)c(c(/C=N/N5CCN(C)CC5)c(O)c4c3C2=O)NC(=O)/C(C)=C\C=C\[C@H](C)[C@H](O)[C@@H](C)[C@@H](O)[C@@H](C)[C@H](OC(C)=O)[C@@H]1C,inactive,
NC(=O)N(O)[C@@H]1C=C[C@H](Oc2cccc(Oc3ccc(F)cc3)c2)C1,inactive,
CCCCOC(=O)c1ccc(O)cc1,inactive,
CC(C)COC(=O)CCCCC(=O)OCC(C)C,inactive,
O=S(=O)(O)c1ccc(N=Nc2c(O)ccc3cc(S(=O)(=O)O)ccc23)cc1,,20.4 µM (active)
c1ccc(Nc2ccccc2)cc1,inactive,
Cc1oc(-c2ccccc2)nc1CCOc1cccc2c1ccn2CCC(=O)O,inactive,
CCc1cccc(CC)c1N,inactive,

Structure (SMILES),outcome,AC50
CCC(O)=C1C(=O)CC(C(=O)O)CC1=O (stereo not given),inactive,
Oc1cc2ccccc2c2ccccc12,,14.6 µM (active)
NCC1(Cc2noc(=O)[nH]2)CCCCC1,inactive,
Cc1nccn1-c1ccc(Sc2cccc(C3(C(N)=O)CCOCC3)c2)cc1,inactive,
COc1cc(S(=O)(=O)O)c(C)cc1N=Nc1c(O)ccc2cc(S(=O)(=O)O)ccc12,,6.73 µM (active)
COCC(C)OCC(C)OCC(C)O (stereo not given),inactive,
O=C1CCC(N2C(=O)c3ccccc3C2=O)C(=O)N1 (stereo not given),inactive,
CSc1ccc(Oc2ccc(S(N)(=O)=O)cc2CN(C)C)cc1C,inactive,
O=[N+]([O-])c1ccc(O)cc1,inactive,
Cc1cccc([N+](=O)[O-])c1C,inactive,
O=C(OC[C@H]1O[C@@H](OC(=O)c2cc(O)c(O)c(OC(=O)c3cc(O)c(O)c(O)c3)c2)[C@H](OC(=O)c2cc(O)c(O)c(OC(=O)c3cc(O)c(O)c(O)c3)c2)[C@@H](OC(=O)c2cc(O)c(O)c(OC(=O)c3cc(O)c(O)c(O)c3)c2)[C@@H]1OC(=O)c1cc(O)c(O)c(OC(=O)c2cc(O)c(O)c(O)c2)c1)c1cc(O)c(O)c(OC(=O)c2cc(O)c(O)c(O)c2)c1,,4.65 µM (active)
COC(=O)CC(=O)OC,inactive,
C[C@@H](Oc1ccc(CNC(=O)c2cccnc2Oc2ccc3c(c2)OCO3)c(F)c1)C(=O)O,inactive,
COc1ccc2cc(S(=O)(=O)N[C@H](CC(=O)N[C@H](Cc3ccc(CN4[C@H](C)CCC[C@@H]4C)cc3)C(=O)N(C)C(C)C)c3ccc4c(c3)OCO4)ccc2c1,inactive,
CCN(CC)C(=O)c1cc(S(=O)(=O)Cc2ccccc2)c(N2CCC(c3ccccc3)CC2)cc1N(CC)CCN(C)C,inactive,
O=C(O)c1ccccc1C(=O)OCc1ccccc1,inactive,
S=C([S-])NCCNC(=S)[S-].[Mn+2],inactive,
Cc1ccc(C(C)(C)C)c(O)c1,inactive,
CCOc1ccc2c(c1)C(C)=CC(C)(C)N2,inactive,
CCCC(CCC)C(=O)O,inactive,
